Calls of active or inactive are those of the source. A call without a number means that no potency is given here. Calls follow the shape of the dose curve; as a rule, active = well fitted curve in the direction sought with a large enough effect; inconclusive = small, poorly fitted or top-dose-only effect, or another doubt; inactive = no such curve, though single readings can be large; an effect the other way counts as inactive or inconclusive.
Tests used:
[1] = qHTS for inhibitors of adenylyl cyclases using a fission yeast platform: a pilot screen against the NCATS LOPAC library (AID 1347410)
In short: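 S. pombe CHP2027 (AC9-GNAS-PDE4D2) carrying PKA-repressed fbp1-GFP, incubated 18 h at 30C in EMM with LOPAC compounds at up to 57 uM. GFP gain-of-signal read by laser scanning cytometry; DMSO negative control.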

[2] = Validation qHTS assay for inhibitors of Activation Induced Cytidine Deaminase (AID): UDG Counterscreen signal (AID 1347427)
In short: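 Fluorescence at 560 nm excitation, 665 nm emission reports UDG signal after 250 mM NaOH (2x) addition and 30 min. Enzymes (AID 1 uM, UDG 2 U/mL, at 4/3x) preincubated 10 min with compound, then 4 h with 4x 250 nM DJC20/DJC23 substrate at room temperature.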

[3] = target: Single-stranded DNA cytosine deaminase (Homo sapiens) (UniProt Q9GZX7); assay: Validation qHTS assay for inhibitors of Activation Induced Cytidine Deaminase (AID): AID signal (AID 1347429)
Sequence of Single-stranded DNA cytosine deaminase (Homo sapiens) (Q9GZX7 whole entry, looked up): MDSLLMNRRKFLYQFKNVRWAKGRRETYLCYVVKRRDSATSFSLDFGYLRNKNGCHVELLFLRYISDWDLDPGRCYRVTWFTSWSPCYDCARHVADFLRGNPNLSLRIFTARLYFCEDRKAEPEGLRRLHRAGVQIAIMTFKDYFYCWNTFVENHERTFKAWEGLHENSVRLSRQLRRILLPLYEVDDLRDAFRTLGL
In short: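 Compounds (up to 114 uM final) are tested against AID plus UDG using DJC20/DJC23 FRET substrate. Reactions incubate 4 hr at room temperature, receive NaOH for 30 min, and are read at Ex 540/Em 590 nm.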

## O=C1NC(=O)c2cc(Nc3ccccc3)c(Nc3ccccc3)cc21
[1]
  outcome: inactive
[2]
  Potency: inactive
[3]
  Potency: inactive

## C[C@@]1(C2CCCC2)Cc2cc(OCC(=O)O)c(Cl)c(Cl)c2C1=O
[1]
  outcome: inactive
[2]
  Potency: inactive
[3]
  Potency: inactive

## C=CCNc1ncnc2ccc(Br)cc12
[1]
  outcome: inactive
[2]
  Potency: inactive
[3]
  Potency: inactive

## C=CC1(C)CC(=O)C2(O)C(C)(O1)C(OC(C)=O)C(O)C1C(C)(C)CCC(O)C12C (stereo not drawn)
[2]
  Potency: inactive
[3]
  Potency: inactive

## S=C(S)N1CCCC1
[2]
  Potency: inactive
[3]
  Potency: inactive

## CCCCOC(=O)NS(=O)(=O)c1sc(CC(C)C)cc1-c1ccc(Cn2c(CC)nc3c(C)cc(C)nc32)cc1
[1]
  outcome: inactive
[2]
  Potency: inactive
[3]
  Potency: inactive

## CCCCCCCCCCC(C)(C)C(=O)Nc1c(OC)cc(OC)cc1OC
[1]
  outcome: inactive
[2]
  Potency: inactive
[3]
  Potency: inactive

## OC[C@H]1O[C@@H](n2cnc3cncnc32)[C@H](O)[C@@H]1O
[1]
  outcome: inactive
[2]
  Potency: inactive
[3]
  Potency: inactive

## CCCC[C@@]1(C2CCCC2)Cc2cc(OCC(=O)O)c(Cl)c(Cl)c2C1=O
[3]
  Potency: inactive

## COC(=O)C1=C(C)NC(C)=C([N+](=O)[O-])C1c1ccccc1C(F)(F)F (stereo not drawn)
[1]
  outcome: inactive
[2]
  Potency: inactive
[3]
  Potency: inactive

## NCCNS(=O)(=O)c1cccc2c(Cl)cccc12
[1]
  outcome: inactive
[3]
  Potency: inactive

## O=c1cc(-c2ccccc2F)[nH]c2cc3c(cc12)OCO3
[1]
  outcome: inactive
[2]
  Potency: inactive
[3]
  Potency: inactive

## C=CCN1CCc2c(cc(O)c(O)c2Br)[C@@H](c2ccccc2)C1
[1]
  outcome: inactive
[2]
  Potency: inactive
[3]
  Potency: inactive

## O=C1Nc2ccc(I)cc2/C1=C/c1cc(Br)c(O)c(Br)c1
[1]
  outcome: inactive
[3]
  Potency: inactive

## O=c1cc(-c2ccccc2)[nH]c2nc(Cl)ccc12
[1]
  outcome: inactive
[2]
  Potency: inactive
[3]
  Potency: inactive

## O=C(N[C@@H](Cc1ccccc1)C(=O)CCl)OCc1ccccc1
[1]
  outcome: inactive
[2]
  Potency: inactive
[3]
  Potency: inactive

## O=S(=O)(c1cccc2c(Cl)cccc12)N1CCCNCC1
[1]
  outcome: inactive
[2]
  Potency: inactive
[3]
  Potency: inactive

## Nc1nc2ccc(Cl)cc2c2nc(-c3ccco3)nn12
[1]
  outcome: inactive
[2]
  Potency: inactive
[3]
  Potency: inactive

## O=C(O)/C=C/c1cnc[nH]1
[2]
  Potency: inactive
[3]
  Potency: inactive

## COc1cc([C@@H]2c3cc4c(cc3[C@H](O)C3COC(=O)[C@@H]32)OCO4)cc(OC)c1OC (stereo partly drawn)
[1]
  outcome: inactive
[2]
  Potency: inactive
[3]
  Potency: inactive
